# Measurements: PubChem BioAssay AID540317 (National Center for Advancing Translational Sciences (NCATS), 2011)
# Among all 390,000 compounds or so, about 2,200 (0.56%) were called active. Entries that show only a call come without a potency. About 3% were inconclusive and are not listed. The sample holds actives, similar compounds and a random draw of the others, so the mix is not that of the screen. Calls come from the whole dose curve; as a rule, active = well fitted inhibition curve with a large enough effect; inconclusive = small, poorly fitted or top-dose-only effect; inactive = no such curve, though single readings can be large or run the other way.
# Molecular target: Chromobox protein homolog 1 (Homo sapiens) (UniProt P83916)
# Sequence (P83916 whole entry, looked up): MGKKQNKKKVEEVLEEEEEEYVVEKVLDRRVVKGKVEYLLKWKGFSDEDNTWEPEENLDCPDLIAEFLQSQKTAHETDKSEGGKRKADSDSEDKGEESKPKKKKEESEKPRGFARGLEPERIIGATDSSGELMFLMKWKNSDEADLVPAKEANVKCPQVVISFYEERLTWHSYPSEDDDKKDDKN
# Test: HTS for Inhibitors of HP1-beta Chromodomain Interactions with Methylated Histone Tails; note: nearly all actives have a fitted effect of over 70% in size
# Details: AlphaScreen HP1-beta / biotin-H3K9me3 peptide binding; series mostly up to 114 µM
# Outline: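 AlphaScreen: HP1-beta (50 nM) preformed 30 min with biotin-H3(1-18)K9me3 peptide (50 nM) in PBS pH 7.4, 0.01% Tween-20. Compound added for 30 min at RT, then streptavidin donor/nickel chelate acceptor beads (10 ug/mL) for 30 min.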
# Potency is the fitted concentration of half-maximal effect.
row,Compound,Potency
1,Cc1ccccc1Nc1c([N+](=O)[O-])ccc2nonc12,inactive
2,COc1ccc(C(=O)COC(=O)C(O)c2ccccc2)c(OC)c1 (stereo not given),inactive
3,CCN1C(=O)c2ccccc2Sc2ccc(NC(=O)Cc3ccc(OC)cc3)cc21,inactive
4,COc1ccc(CCNC(=O)c2ccc3c(c2)sc2nc(-c4ccc(C)cc4)cn23)cc1OC,inactive
5,Cc1ccc(-c2nc3ccccn3c2Nc2ccc(F)cc2)o1,inactive
6,CCCN1CCC(=O)N(C(CSc2ccc(OC)cc2)Cc2ccccc2)CC1 (stereo not given),inactive
7,O=C(c1cccs1)c1cn(CCOc2ccc(Cl)cc2)c2ccccc12,inactive
8,COc1ccc2c(c1)C(=C(C#N)C#N)C(=O)N2CCc1ccccc1,39.8 µM (active)
9,CC(=O)Oc1ccc(C(C)=O)c2c1OCCO2,inactive
10,COc1ccc(C)cc1N(C)C(=O)c1c(C)oc2ncnc(N3CCOCC3)c12,inactive
11,COc1ccccc1CNC(=O)C(=O)NCC(c1ccco1)S(=O)(=O)c1ccc(F)cc1 (stereo not given),inactive
12,Cc1cc(C)cc(NS(=O)(=O)c2ccc3[nH]cc(C(=O)N4CCCCC4)c(=O)c3c2)c1,inactive
13,COc1ccc(N2CCN(S(=O)(=O)c3cc(Br)cnc3N)CC2)cc1,inactive
14,O=[N+]([O-])c1ccc(Oc2ccc(F)cc2Br)c2ccncc12,50.1 µM (active)
15,Oc1ccc(N2CCN(C(=S)NCc3ccccc3)CC2)cc1,inactive
16,Cc1cccc(N2CCN(C(=O)c3ccc(Nc4nc5ccccc5n5nnnc45)cc3)CC2)c1C,inactive
17,C=C(C)C(=O)Nc1cccc(C2=NOC3(C2)C[C@H](C(N)=O)N(C(=O)C(c2ccccc2)c2ccccc2)C3)c1 (stereo not given in full),12.6 µM (active)
18,Cc1ccc(C(=O)Nc2nc(-c3ccccc3)ns2)cc1,inactive
19,CC1CCCCC1NC(=O)CSc1nnc(-c2ccncc2)n1CCCN(C)C (stereo not given),28.2 µM (active)
20,COc1ccc(NC(=O)CSc2nc3ncccc3[nH]2)c(OC)c1,inactive
21,COc1ccccc1CN1CCC(CNC(=O)c2cnn(-c3cccc(Cl)c3)c2C2CCN(C(=O)OC(C)(C)C)CC2)CC1,inactive
22,NC1=NOC(=O)C1C1CCCCC1 (stereo not given),5.01 µM (active)
23,O=C(COc1ccccc1[N+](=O)[O-])NC1CC1,inactive
24,Cc1ccc(CNC(=O)C2(C(F)(F)F)C/C(=C\CCO)CCCO2)o1 (stereo not given),inactive
25,Cc1ccc(OCC(=O)Oc2ccccc2[N+](=O)[O-])cc1,inactive

row,Compound,Potency
1,CC1CCN(C(=S)c2cccc(O)c2)CC1,inactive
2,O=C1C=CC(=O)N1c1ccc(N2CCCCC2)cc1,15.8 µM (active)
3,C/C=C(\C)C(=O)N1CC2(CC(c3cccc(NC(=O)CCCCC)c3)=NO2)C[C@@H]1C(N)=O (stereo not given in full),inactive
4,COc1cc(NC(=O)c2cc3ccc4cccnc4c3[nH]2)cc(OC)c1OC,inactive
5,COc1ccc(CCNC(=O)c2ccc(CSCc3ccc(C)cc3)o2)cc1OC,inactive
6,Cn1nnc2c(N3CCN(c4ccccc4)CC3)ncnc21,inactive
7,CCOc1ccc(S(=O)(=O)NCCC(=O)NCC2CCCO2)cc1 (stereo not given),inactive
8,CCN(CC)Cc1nc2sc(C)c(C)c2c(=O)[nH]1,inactive
9,Cc1cccc(Nc2cc(C)nc(-n3nc(C)cc3C)n2)c1,inactive
10,COc1ccc(-c2noc(-c3ccc(N4CCN(c5ccccc5)CC4)c([N+](=O)[O-])c3)n2)cc1OC,inactive
11,Cc1ccc(Cl)cc1NC(=O)NC1COc2ccccc2C1 (stereo not given),inactive
12,O=C(CN1CCN(c2ccc(O)cc2)CC1)Nc1cc(S(=O)(=O)N2CCOCC2)ccc1Cl,79.4 µM (active)
13,CSC1=N/C(=C\C=C\c2cccs2)C(=O)S1,28.2 µM (active)
14,CCCNC(=O)C1CCN(c2nc3ccc(C)cc3[nH]2)CC1,inactive
15,O=S(=O)(c1ccc(Cl)cc1)c1nnn2c1nc(NC1CCCC1)c1sccc12,inactive
16,COC(=O)c1ccc(NC(=O)CSc2n[nH]c(-c3ccccc3)n2)cc1,inactive
17,COc1ccccc1-c1cc(C(F)(F)F)nc(S(=O)(=O)CCCC(=O)Nc2ccc(F)cc2F)n1,inactive
18,O=C(O)C(c1ccccc1)N1C(=O)/C(=C\c2ccc(-c3cccc(Cl)c3)o2)SC1=S (stereo not given),39.8 µM (active)
19,COc1ccc(/C=N/n2c(C)cc(C)cc2=O)cc1,inactive
20,Cc1c(Cl)cccc1NC(=O)C(=O)NCCc1csc2nc(-c3ccccc3F)nn12,inactive
21,Nc1ccccc1SC(C[N+](=O)[O-])c1ccccc1 (stereo not given),15.8 µM (active)
22,COc1ccc(S(=O)(=O)Nc2cc3c(C(=O)OC(C)C)c(C)oc3c3ccccc23)cc1,inactive
23,CCOc1ccc(NC(=O)c2ncoc2-c2ccco2)cc1,inactive
24,COc1ccc(S(=O)(=O)c2c(Nc3cccc(Cl)c3)sc(C(=O)c3ccccc3)c2N)cc1,inactive
25,CCCCNC(=O)Cn1c(SCc2cccc(Cl)c2)nc2ccncc21,inactive

row,Compound,Potency
1,Cc1ccc(Cl)cc1NC(=O)CCS(=O)(=O)c1ccc(Br)s1,inactive
2,O=[N+]([O-])c1ccc(N2CCN(c3ccc(O)cc3)CC2)c(Cl)c1,50.1 µM (active)
3,O=C(NCCc1ccc(Cl)cc1)C1CCCN1C(=O)NCc1ccccc1 (stereo not given),inactive
4,Clc1ccccc1CSc1nncn2c1cc1occc12,inactive
5,CC(=O)N1CCCc2cc(S(=O)(=O)Nc3ccc(Cl)cc3F)ccc21,inactive
6,CCc1ccc(OCCCn2c(CCCNC(=O)C3CCCCC3)nc3ccccc32)cc1,inactive
7,COc1ccccc1N1CCN(C(CNC(=O)C(=O)NCc2ccc(C)cc2)c2cccnc2)CC1 (stereo not given),inactive
8,Cc1cccc(C)c1NC(=O)CNC(=O)C1CCCC1,inactive
9,CCN(CC)S(=O)(=O)c1cccc(-c2n[nH]c(=S)n2/N=C/c2ccc(C(=O)OC)cc2)c1,50.1 µM (active)
10,O=C(Nc1ccccc1Br)c1cc(CN2CCCC2)on1,inactive
11,CCOC(=O)C1=C(CC)Nc2ccccc2N=C1N,inactive
12,c1ccc(Cn2nnc3c(N4CCCCC4)ncnc32)cc1,inactive
13,NS(=O)(=O)c1cc(C(=O)OCC(=O)NNC(=O)c2ccccc2)ccc1Cl,inactive
14,CC(C)(C)c1ccc(/C=C/C(=O)NC2CCS(=O)(=O)C2)cc1 (stereo not given),inactive
15,CCOc1cccc(NC(=O)c2ccc(F)c(S(=O)(=O)N(CC)c3cccc(C)c3)c2)c1,inactive
16,CCc1cnc2c(c1SCC(=O)N1CCC(C)CC1)c(=O)n(C)c(=O)n2C,inactive
17,COc1ccc(NC(=O)CSc2nccn2Cc2ccc3c(c2)OCO3)cc1,inactive
18,CCCC(=O)NC(=S)Nc1ccc(CN2CCOCC2)cc1,inactive
19,COc1ccc(N2CCC(CNC(=S)Nc3c(C)cccc3C)C2)cc1 (stereo not given),20 µM (active)
20,Cc1ccc(Nc2cc(C)nc3c(C)ccc([N+](=O)[O-])c23)cc1,22.4 µM (active)
21,CCOC(=O)c1c(C)oc2nc(C)nc(Nc3ccc(CC)cc3)c12,inactive
22,COc1ccc(CCn2c3c(c(=O)[nH]c2=S)CN(C(C)C)CN3)cc1OC,inactive
23,CCOc1ccc(S(=O)(=O)c2cn(Cc3ccc(OC)cc3)c3ccc(F)cc3c2=O)cc1,inactive
24,N#Cc1cc2[nH]c(=O)c(=O)[nH]c2cc1[N+](=O)[O-],inactive
25,CC(=O)N1CCCc2cc(S(=O)(=O)N3CCC(C(=O)NC4CCCCC4)CC3)ccc21,inactive

row,Compound,Potency
1,Cc1cc(C)cc(NC(=O)CSc2nc3nccnc3c(=O)n2CCc2c[nH]c3ccccc23)c1,inactive
2,O=C(NC(=S)Nc1ncccn1)c1ccccc1Br,inactive
3,COc1ccc(-c2cccc(NS(=O)(=O)c3cc(C)c(OC)c(C)c3C)c2)nn1,inactive
4,O=C1C(Cl)=C(Oc2ccccc2)C(=O)c2ccccc21,2 µM (active)
5,CCOC(=O)c1ccc(NC(=O)c2c(NCc3cccs3)sc3c2CCCC3)cc1,inactive
6,Cc1cc(=O)n(C)c(=O)n1CCCNc1ccccc1,56.2 µM (active)
7,Fc1ccc(C(Nc2ccc(Cl)c(C(F)(F)F)c2)c2nnc(-c3ccccc3)o2)cc1 (stereo not given),inactive
8,Cc1cc(C)cc(OC(C)C(=O)Nc2nc3c(s2)CCCC3)c1 (stereo not given),inactive
9,CC(=O)c1ccc(N2CCN(CC(=O)Nc3ccccc3N3CCOCC3)CC2)cc1,inactive
10,COc1ccc(Br)cc1C1C2C=CCC(C)C2C(=O)N1Cc1ccccc1 (stereo not given),inactive
11,Oc1ccc(Cl)cc1C1C=C(c2ccc3c(c2)OCO3)NC(c2c(F)cccc2Cl)N1 (stereo not given),inactive
12,Cc1c(-c2nsc(NC(=O)c3cccc(Cl)c3)n2)nnn1-c1ccccc1C(F)(F)F,inactive
13,FC(F)(F)c1cc(Nc2nc3ccccc3c3nncn23)ccc1Cl,inactive
14,Cn1c(CCCOc2ccc(Cl)cc2Cl)n[nH]c1=S,inactive
15,COc1ccc(-c2nc(=N)sn2-c2ccccc2)cc1,14.1 µM (active)
16,CCC(Sc1nnc(-c2ccc(OC)cc2)c(-c2ccc(OC)cc2)n1)C(=O)NC1CCCCC1 (stereo not given),inactive
17,O=C(Nc1ccc(Br)cc1)c1ccc(Br)c(S(=O)(=O)NCc2ccccc2)c1,inactive
18,O=C(NCCCO)c1nn(-c2ccc(Cl)cc2)nc1CO,inactive
19,COc1ccc(N2CCC(N3CCN(C)C(CCO)C3)CC2)cc1 (stereo not given),inactive
20,COc1ccc(S(=O)(=O)NC(C)C(=O)N2CCCCCC2)cc1 (stereo not given),inactive
21,Fc1ccc(CSc2nc(NCc3ccccc3)c3ccccc3n2)cc1,inactive
22,Cc1ccc(-c2nc(S(=O)(=O)c3ccc(C)cc3)c(N3CCCCCC3)o2)cc1,inactive
23,Cc1nc(N2CCOCC2)c2c(C(=O)NCc3cccc(Cl)c3)c(C)oc2n1,inactive
24,Cc1ccc2nc(COc3cccc(NC(=O)c4cccc(Cl)c4)c3)cc(=O)n2c1,inactive
25,CN=c1scc(-c2cc(OC)ccc2OC)n1/N=C/c1c(C)[nH]c2ccccc12,31.6 µM (active)
